# From the supplement of paper PMC11732987, “Enantioselective OTUD7B fragment discovery through chemoproteomics screening and high-throughput optimisation” (Communications Chemistry, 2025)
# Values without a mark were called inactive.
# Key:
# Experiment in all cases: log2 ratio of Biotin-Ahx-Ub-VS probe labelling (fragment/DMSO); higher = less target engagement (more negative = stronger competition), active = hit call of the paper (q ≤ 0.05, log2 ratio ≤ -1)
# Details in all cases: compound concentration: 200 uM; treatment time: 3 h
# OTUD6B = molecular target: T1, OTUD6B (UniProt Q8N6M0)
# T1 sequence (whole entry): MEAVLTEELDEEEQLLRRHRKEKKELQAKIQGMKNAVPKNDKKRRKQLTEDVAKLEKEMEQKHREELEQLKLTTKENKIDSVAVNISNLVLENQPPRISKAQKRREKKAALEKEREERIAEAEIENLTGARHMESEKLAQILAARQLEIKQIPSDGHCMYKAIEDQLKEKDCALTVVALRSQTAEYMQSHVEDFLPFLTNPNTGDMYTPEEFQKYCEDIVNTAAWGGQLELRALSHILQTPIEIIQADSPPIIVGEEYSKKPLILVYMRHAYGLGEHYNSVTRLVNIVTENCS
# In short: (§1)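 Average log2 ratios of fragment over vehicle were obtained by unpaired t-test from global-median-normalised Spectronaut label-free quantities. Proteins with ≥2 unique peptides were included. HEK293T lysate (495 µg per sample) was treated in triplicate with fragment at 200 µM or vehicle for 3 h, then with Biotin-Ahx-Ub-VS at 0.5 µM final for 1 h, and labelled DUBs were NeutrAvidin-enriched and run by diaPASEF LC-MS/MS.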
# OTUD7B = molecular target: T2, OTUD7B (UniProt Q6GQQ9)
# T2 sequence (whole entry): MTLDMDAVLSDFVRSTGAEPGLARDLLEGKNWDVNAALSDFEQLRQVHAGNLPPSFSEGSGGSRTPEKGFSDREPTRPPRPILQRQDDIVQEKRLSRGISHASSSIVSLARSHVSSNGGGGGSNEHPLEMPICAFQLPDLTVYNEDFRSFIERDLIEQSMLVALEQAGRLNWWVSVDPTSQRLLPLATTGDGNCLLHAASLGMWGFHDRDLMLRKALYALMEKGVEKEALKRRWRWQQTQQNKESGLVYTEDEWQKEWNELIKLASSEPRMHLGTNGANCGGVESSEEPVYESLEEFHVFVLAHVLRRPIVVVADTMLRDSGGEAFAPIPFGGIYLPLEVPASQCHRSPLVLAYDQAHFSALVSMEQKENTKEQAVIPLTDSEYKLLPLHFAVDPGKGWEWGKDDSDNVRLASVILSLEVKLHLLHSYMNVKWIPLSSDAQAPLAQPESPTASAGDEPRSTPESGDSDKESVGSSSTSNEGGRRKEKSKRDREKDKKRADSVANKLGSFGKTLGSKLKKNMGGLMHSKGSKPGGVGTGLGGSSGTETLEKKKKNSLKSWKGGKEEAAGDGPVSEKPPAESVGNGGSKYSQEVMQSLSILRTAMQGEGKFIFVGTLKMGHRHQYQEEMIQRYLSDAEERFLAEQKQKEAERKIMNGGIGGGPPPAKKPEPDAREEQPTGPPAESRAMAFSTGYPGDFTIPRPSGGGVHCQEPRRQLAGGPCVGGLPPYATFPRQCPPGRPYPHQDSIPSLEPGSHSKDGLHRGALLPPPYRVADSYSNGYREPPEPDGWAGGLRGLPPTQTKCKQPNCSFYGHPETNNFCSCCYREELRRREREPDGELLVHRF
# In short: as §1
# PRPF8 = PRPF8 (UniProt Q6P2Q9)
# In short: as §1
# PSMD7 = molecular target: T3, PSMD7 (UniProt P51665)
# T3 sequence (whole entry): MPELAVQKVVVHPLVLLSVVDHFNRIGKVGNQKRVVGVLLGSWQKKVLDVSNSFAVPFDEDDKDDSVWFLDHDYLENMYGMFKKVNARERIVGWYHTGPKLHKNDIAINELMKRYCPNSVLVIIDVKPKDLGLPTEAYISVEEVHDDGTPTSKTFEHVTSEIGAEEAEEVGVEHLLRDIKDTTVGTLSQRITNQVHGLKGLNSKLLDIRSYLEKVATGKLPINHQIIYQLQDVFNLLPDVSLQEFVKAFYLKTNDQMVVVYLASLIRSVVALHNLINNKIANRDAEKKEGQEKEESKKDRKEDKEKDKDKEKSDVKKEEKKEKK
# In short: as §1
# UCHL1 = UCHL1 (UniProt P09936)
# Sequence of UCHL1 (P09936 whole entry, looked up): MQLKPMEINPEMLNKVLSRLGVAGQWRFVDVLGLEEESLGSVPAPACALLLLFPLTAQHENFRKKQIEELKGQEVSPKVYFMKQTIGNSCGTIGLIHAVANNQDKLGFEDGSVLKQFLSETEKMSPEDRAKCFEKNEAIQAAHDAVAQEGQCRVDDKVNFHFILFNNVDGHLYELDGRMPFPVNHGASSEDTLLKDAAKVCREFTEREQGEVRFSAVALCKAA
# In short: as §1
# UCHL3 = molecular target: T4, UCHL3 (UniProt P15374)
# T4 sequence (whole entry): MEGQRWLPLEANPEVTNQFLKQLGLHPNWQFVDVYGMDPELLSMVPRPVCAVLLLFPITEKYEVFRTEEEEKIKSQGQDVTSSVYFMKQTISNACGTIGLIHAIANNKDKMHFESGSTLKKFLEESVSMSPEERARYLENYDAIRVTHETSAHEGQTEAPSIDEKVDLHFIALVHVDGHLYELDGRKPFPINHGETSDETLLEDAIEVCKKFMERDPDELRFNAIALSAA
# In short: as §1
# UCHL5 = molecular target: T5, UCHL5 (UniProt Q9Y5K5)
# T5 sequence (whole entry): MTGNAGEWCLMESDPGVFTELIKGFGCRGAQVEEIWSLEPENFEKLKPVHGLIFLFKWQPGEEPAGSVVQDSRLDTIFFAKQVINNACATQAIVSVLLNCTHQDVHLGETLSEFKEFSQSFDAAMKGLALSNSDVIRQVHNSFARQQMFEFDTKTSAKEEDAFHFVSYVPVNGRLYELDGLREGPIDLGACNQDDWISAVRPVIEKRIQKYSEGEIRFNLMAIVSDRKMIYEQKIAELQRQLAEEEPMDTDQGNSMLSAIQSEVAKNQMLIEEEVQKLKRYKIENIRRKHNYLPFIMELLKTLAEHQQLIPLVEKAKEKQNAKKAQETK
# In short: as §1
# USP10 = USP10 (UniProt Q14694)
# Sequence of USP10 (Q14694 whole entry): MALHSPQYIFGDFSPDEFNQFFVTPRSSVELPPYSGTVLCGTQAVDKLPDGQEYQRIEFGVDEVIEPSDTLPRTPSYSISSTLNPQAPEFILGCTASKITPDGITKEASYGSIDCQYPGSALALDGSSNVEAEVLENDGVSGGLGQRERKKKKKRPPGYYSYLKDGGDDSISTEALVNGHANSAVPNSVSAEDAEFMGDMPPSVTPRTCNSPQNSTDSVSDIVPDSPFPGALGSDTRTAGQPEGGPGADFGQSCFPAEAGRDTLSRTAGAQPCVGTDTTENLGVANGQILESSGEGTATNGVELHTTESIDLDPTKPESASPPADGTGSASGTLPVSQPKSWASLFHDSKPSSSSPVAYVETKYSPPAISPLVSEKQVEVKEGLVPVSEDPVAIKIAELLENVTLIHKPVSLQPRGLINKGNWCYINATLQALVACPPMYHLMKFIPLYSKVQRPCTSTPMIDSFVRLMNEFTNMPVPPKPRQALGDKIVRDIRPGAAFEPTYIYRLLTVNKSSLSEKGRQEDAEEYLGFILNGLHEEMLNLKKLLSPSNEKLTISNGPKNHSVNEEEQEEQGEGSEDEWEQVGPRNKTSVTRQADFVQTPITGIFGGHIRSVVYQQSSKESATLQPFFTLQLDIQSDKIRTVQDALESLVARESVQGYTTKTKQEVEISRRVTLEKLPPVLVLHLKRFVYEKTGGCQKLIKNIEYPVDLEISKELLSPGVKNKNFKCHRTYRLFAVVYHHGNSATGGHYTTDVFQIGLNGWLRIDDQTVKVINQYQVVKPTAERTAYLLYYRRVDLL
# In short: as §1
# USP15 = molecular target: T6, USP15 (UniProt Q9Y4E8)
# T6 sequence (whole entry): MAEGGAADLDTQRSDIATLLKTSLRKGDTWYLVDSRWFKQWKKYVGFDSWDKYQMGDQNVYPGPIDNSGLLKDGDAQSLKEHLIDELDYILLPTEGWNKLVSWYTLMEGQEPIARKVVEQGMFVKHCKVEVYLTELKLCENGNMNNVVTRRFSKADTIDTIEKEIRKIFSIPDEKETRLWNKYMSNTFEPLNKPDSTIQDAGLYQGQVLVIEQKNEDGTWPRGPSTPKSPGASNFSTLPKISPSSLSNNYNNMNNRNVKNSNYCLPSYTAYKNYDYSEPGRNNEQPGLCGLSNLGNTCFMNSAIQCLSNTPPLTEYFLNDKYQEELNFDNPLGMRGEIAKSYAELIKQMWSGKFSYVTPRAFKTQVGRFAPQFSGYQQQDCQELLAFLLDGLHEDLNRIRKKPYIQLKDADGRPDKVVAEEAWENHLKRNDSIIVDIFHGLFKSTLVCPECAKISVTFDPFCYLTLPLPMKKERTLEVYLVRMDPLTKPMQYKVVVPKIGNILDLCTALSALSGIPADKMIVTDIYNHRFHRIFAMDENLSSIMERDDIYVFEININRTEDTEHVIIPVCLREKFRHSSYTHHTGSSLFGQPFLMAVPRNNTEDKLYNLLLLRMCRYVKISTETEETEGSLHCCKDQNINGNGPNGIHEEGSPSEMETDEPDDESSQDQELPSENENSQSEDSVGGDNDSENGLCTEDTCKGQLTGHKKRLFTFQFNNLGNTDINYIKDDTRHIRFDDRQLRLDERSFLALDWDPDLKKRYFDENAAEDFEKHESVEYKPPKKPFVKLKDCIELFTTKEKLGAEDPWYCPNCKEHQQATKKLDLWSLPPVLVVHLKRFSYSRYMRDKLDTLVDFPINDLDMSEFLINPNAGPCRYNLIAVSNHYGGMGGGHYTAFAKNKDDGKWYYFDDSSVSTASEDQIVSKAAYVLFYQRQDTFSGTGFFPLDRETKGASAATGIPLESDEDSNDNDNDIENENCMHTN
# In short: as §1
# USP16 = USP16 (UniProt Q9Y5T5)
# Sequence of USP16 (Q9Y5T5 whole entry, looked up): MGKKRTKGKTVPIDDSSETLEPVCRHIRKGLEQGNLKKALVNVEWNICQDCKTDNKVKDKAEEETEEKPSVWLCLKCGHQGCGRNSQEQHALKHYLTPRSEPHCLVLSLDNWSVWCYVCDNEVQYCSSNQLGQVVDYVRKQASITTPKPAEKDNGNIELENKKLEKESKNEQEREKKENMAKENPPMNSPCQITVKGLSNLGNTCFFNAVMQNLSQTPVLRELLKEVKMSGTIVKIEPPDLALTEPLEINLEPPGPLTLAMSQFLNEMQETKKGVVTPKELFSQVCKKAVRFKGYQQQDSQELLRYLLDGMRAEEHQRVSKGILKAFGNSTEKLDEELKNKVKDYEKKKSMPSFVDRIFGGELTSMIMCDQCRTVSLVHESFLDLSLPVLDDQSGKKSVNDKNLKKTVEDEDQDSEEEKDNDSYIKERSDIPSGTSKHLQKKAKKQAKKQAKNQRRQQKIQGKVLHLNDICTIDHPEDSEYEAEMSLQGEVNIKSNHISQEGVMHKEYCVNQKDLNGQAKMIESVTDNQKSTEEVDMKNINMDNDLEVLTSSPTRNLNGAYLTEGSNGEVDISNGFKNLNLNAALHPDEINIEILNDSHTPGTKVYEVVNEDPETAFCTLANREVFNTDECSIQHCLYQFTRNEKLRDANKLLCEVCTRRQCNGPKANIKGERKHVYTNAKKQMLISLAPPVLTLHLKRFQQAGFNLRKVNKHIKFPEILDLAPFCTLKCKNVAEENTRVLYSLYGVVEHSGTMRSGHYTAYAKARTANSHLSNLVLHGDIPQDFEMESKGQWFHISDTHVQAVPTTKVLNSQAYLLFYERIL
# In short: as §1
compound,measurement,setting,value
Cc1nc(CC2CCN(C(=O)CCl)CC2)no1,log2 ratio of Biotin-Ahx-Ub-VS probe labelling,OTUD6B,-0.781
same,log2 ratio of Biotin-Ahx-Ub-VS probe labelling,OTUD7B,-0.652
same,log2 ratio of Biotin-Ahx-Ub-VS probe labelling,PRPF8,-0.314
same,log2 ratio of Biotin-Ahx-Ub-VS probe labelling,PSMD7,0.0562
same,log2 ratio of Biotin-Ahx-Ub-VS probe labelling,UCHL1,-1.96 (active)
same,log2 ratio of Biotin-Ahx-Ub-VS probe labelling,UCHL3,-0.269
same,log2 ratio of Biotin-Ahx-Ub-VS probe labelling,UCHL5,-0.792
same,log2 ratio of Biotin-Ahx-Ub-VS probe labelling,USP10,-0.321
same,log2 ratio of Biotin-Ahx-Ub-VS probe labelling,USP15,-0.77
same,log2 ratio of Biotin-Ahx-Ub-VS probe labelling,USP16,0.0849
